From PubChem BioAssay
Rows were chosen to be rich in hits. Some 7.4% of all compounds tested hit in one or more screens of this group.
hDAT+cocaine – human DAT dopamine uptake with cocaine, either direction | hit rate 1.3% among 110,000 | B-score at 10 µM | AID 449768 | LLC-PK1 hDAT cells, [14C]-dopamine uptake with cocaine IC80; actives deviate in either direction;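 active = Z score or B-score, a plate-position-corrected score, falls beyond the plate's 99.7% confidence bounds, in either direction; inactive = both scores lie inside the 99.7% bounds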
M1 agonist – activates the M1 muscarinic receptor; CHO-M1 cells, Fluo-4 calcium fluorescence, agonist mode; active compounds read high; B-score at 10 µM; hit rate 3% among 64,000; AID 626;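 active = fluorescence rise, raw or as B-score row- and column-corrected plate score, outside the 99.7% band of its plate's samples, either direction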
M1 antagonist – blocks the rat M1 muscarinic receptor response to acetylcholine; hit rate 3.4% among 64,000; CHO-M1 cells, Fluo-4 calcium, ACh EC80 antagonist mode; active compounds read low; P08482; B-score at 10 µM;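 active = calcium fluorescence response, raw or row-and-column corrected B-score, differing from the plate sample mean either way at a set confidence level, mostly lower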
FXIIa mix inh – inhibitors of human coagulation factor XIIa, pooled mixtures. P00748. purified FXIIa, fluorogenic substrate. inhibition, % at 5 µM. hit rate 0.2% among 62,000
Target sequence (P00748 20-372 limits assumed): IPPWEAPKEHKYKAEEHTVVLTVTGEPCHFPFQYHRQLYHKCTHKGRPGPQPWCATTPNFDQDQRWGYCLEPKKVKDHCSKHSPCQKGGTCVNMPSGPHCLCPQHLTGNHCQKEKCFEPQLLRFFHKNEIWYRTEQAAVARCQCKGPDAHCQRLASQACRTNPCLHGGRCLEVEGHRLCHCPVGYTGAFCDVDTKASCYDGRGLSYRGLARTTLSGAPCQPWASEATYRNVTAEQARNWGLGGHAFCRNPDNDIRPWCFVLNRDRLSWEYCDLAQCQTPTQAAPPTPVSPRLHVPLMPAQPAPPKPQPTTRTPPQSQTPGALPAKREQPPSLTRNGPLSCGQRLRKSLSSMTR
Target sequence (P00748 373-615 limits assumed): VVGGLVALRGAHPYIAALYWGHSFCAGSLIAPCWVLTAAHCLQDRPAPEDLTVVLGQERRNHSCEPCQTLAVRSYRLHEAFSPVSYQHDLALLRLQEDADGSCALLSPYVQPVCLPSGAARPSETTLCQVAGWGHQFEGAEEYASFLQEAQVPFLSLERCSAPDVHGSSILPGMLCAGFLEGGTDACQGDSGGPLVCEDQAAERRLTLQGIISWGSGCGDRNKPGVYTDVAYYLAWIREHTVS
D1 mod – allosteric modulators of human D1 dopamine receptor. P21728. HEK293 D1, CRE-luciferase, dopamine EC30 potentiation; actives deviate in either direction. B-score at 10 µM. hit rate 5.9% among 58,000. AID 641;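 active = luminescence count or its row- and column-corrected plate score outside the 99.7% band of the plate's sample wells, on either side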
FXIa mix inh – factor XIa (human) inhibition, mixture screen; purified FXIa, fluorogenic substrate, pooled mixtures; P03951; inhibition, % at 5 µM; hit rate 0.19% among 62,000;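 also: each value is inhibition by a whole ten-compound pool holding the compound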
D1 PAM confirm – D1 receptor (human) allosteric modulation, confirmed; shares compounds with D1 mod; hit rate 88% among 2,200; luminescence at 10 µM; AID 642; HEK293 D1 CRE-luciferase, dopamine EC30 potentiation; active compounds read high;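 active = luminescence in either of two replicates above the same-plate mean plus 3 SD of the low-dose dopamine control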
D1 ag no DA – secondary test of D1 modulators: activity without dopamine; shares compounds with D1 mod; HEK293 D1 CRE-luciferase, luminescence, no dopamine; active compounds read high; luminescence at 10 µM; hit rate 0.8% among 1,900; in the data active = luminescence above about 3900
Isoprot counter – alters isoproterenol CRE-luciferase response in HEK293 cells. shares compounds with D1 mod. HEK293 D1 CRE-luciferase, isoproterenol EC30 counter-screen. calls only at 10 µM. hit rate 63% among 2,200. AID 647;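 active = luminescence in either replicate above plate mean of wells with a partly effective reference agonist dose plus 3 SD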;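 also: isoproterenol raises cAMP through native beta-adrenoceptor Gs so signal bypasses D1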
Numbers stand for hits; - = inactive; . = no result given; + = active, no number. Rule as the data show it, unless noted: active = inhibition above about 20% (passing the limit was not always enough); inactive = the rest.

SMILES | hDAT+cocaine | M1 agonist | M1 antagonist | FXIIa mix inh | D1 mod | FXIa mix inh | D1 PAM confirm | D1 ag no DA | Isoprot counter
Cc1ccc(S(=O)(=O)N(CC(=O)O)Cc2ccccc2F)cc1 | - | - | - | - | - | - | . | . | .
CCOC(=O)c1c(NC(=O)OC)sc(C(=O)N(C)C)c1C | - | - | - | - | 4.1 | - | 13484 | - | +
Cc1sc(NC(=O)c2ccco2)nc1-c1ccccc1 | - | . | . | . | . | . | . | . | .
ON=Cc1cccn1-c1ccccc1 | - | - | - | - | - | - | . | . | .
CC(C)C1Cc2c(C#N)c(N)sc(=S)c2CO1 (configuration not stated) | - | - | - | - | 10.5 | - | 21832 | - | +
COc1cc2c(cc1OC)C(C)N(C(=O)C1COc3ccccc3O1)CC2 (configuration not stated) | - | - | - | - | 7.3 | - | 19292 | - | +
N#Cc1c(N)sc(=S)c2c1CCN(Cc1ccccc1)C2 | - | - | - | - | - | - | . | . | .
COc1cc(CCCN2C(=S)NC[C@@H]2c2ccccc2)cc(OC)c1OC | - | . | . | . | . | . | . | . | .
Cc1ccc(-n2cnnn2)c2cccnc12 | - | - | - | - | 2.6 | - | 8320 | - | -
CCN(CC)S(=O)(=O)c1ccc(C(=O)NCc2n[nH]c(=S)n2Cc2ccccc2)cc1 | - | . | . | - | . | - | . | . | .
COc1ccc(CCNc2c(N)n(Cc3ccccc3)c(=O)[nH]c2=O)cc1OC | - | - | - | - | 4.7 | - | 14452 | - | +
CCOc1ccc(-c2noc(-c3ccncc3)n2)cc1OCC | - | - | - | - | 11 | - | . | - | +
CCOC(=O)C1=C(C)NC(=O)NC1/C=C/c1ccccc1 (configuration not stated) | - | - | - | - | . | - | . | . | .
Cc1cccc(-n2c(=O)[nH]c3c(C(N)=O)nc(CC(C)C)nc32)c1 | - | - | - | - | 11 | - | 15452 | - | +
COc1ccc(OC)c(-c2cc(C(=O)Nc3cccc(Cl)c3)no2)c1 | - | - | - | - | - | - | . | . | .
CC(C)N(C(=O)c1ccccc1-c1ccccc1)C(C)C | - | . | . | . | . | . | . | . | .
Cc1ccc2nc(NC3=NCN(Cc4ccccc4)CN3)nc(C)c2c1 | . | - | - | - | - | - | . | . | .
NC(=O)c1cc(Br)cc2c3c([nH]c12)CCCC3 | - | - | - | - | 3.9 | - | 11200 | - | +
Cc1cc(C)nc(SCCC(=O)Nc2cccc3ccccc23)n1 | - | . | . | . | . | . | . | . | .
COc1ccc(-c2[nH]c(-c3ccc(F)cc3)nc2SCC(=O)NC2CCCC2)cc1 | - | . | . | . | . | . | . | . | .
CCCCCOc1ccc(/C=c2\sc3ncnn3c2=O)cc1 | . | - | - | - | - | - | . | . | .
CCOc1cccc(NC(=O)c2ccc(S(=O)(=O)N3CCCC3)cc2)c1 | - | - | - | - | - | - | . | . | .
CCSc1nc(-c2ccccc2)c(C#N)c(=O)[nH]1 | - | - | - | - | - | - | . | . | .
Cc1[nH]nc2c1C(c1ccc3c(c1)OCO3)C(C#N)=C(N)O2 (configuration not stated) | - | . | . | - | . | - | . | . | .
CC1(C(=O)NC2CCCCC2)CCC(=O)N1Cc1cccnc1 (configuration not stated) | - | - | - | - | 7.5 | - | - | - | -
Cc1ccc2c(Cl)c(C(=O)NCc3cccnc3)sc2c1 | - | . | . | . | . | . | . | . | .
c1ccc(Nc2cc(-c3ccccc3)nc3ncnn23)cc1 | - | - | - | - | 7.92 | - | 15552 | - | +
CC(=O)Nc1c(C(=O)C2CC2)oc2ccccc12 | - | - | - | - | 8.3 | - | 13456 | - | +
COC(=O)c1c(NC(=O)Cc2cccs2)sc2c1CCC(C)C2 (configuration not stated) | - | - | - | - | 4.9 | - | 8816 | - | -
CCN(CC)c1c(-c2ccccc2)c2cc(C)ccc2[nH]c1=O | - | - | - | - | - | - | . | . | .
